The panel holds about 83,000 compounds, 20% with a hit somewhere; the sample as a whole holds those more often.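 The test compound was applied at a single concentration to cells in 96-well plates for 48 hours, and percent growth was recorded.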 Values without a mark were called inactive. Active and inactive are the calls of the source. How the source made its calls: active means growth percent below 10; inactive means the rest.

The assay has as its system MDA-MB-468 breast. Put plainly: NCI-60 one-dose screen, 48 h (100 = growth as untreated, 0 = no growth, -100 = all killed). To be noted: 10 µM unless noted.
In the case of `O=C1CC(c2nc3ccccc3s2)CN1C1CCCCC1` (stereo not given), the growth is 104%.

As for `O=C1/C(=C/N2N=C(c3ccc4ccccc4c3)CC2c2ccccc2O)SC(=S)N1c1cccnc1` (stereo not given), the growth was 7.52% (active).

Consider `C#CCOC(=O)C(N)CSSCC(N)C(=O)O` (stereo not given), for which the growth was 109%.

With `O=P(OCCCl)(OCCCl)C(O)c1ccccc1Cl` (stereo not given), the growth was 109%.

For `Cc1cc(-c2ccc(N(C)C)cc2)c2sc(=O)[nH]c2n1`, the growth is 80%.

On to `COc1cc(C(=O)c2cc(C)c3[nH]c4ccc(O)cc4c3c2C)cc(OC)c1OC`, for which the growth is -22.7% (active).

Consider `COc1nc2ccc(C)cc2cc1/C=[N+](\[O-])c1ccccc1`, for which the growth was 79.3%.

Turning to `O=C(CSc1nc2ccccc2c(=O)n1-c1ccccc1)Nc1cccc(C(=O)/C=C/c2ccccc2)c1`, the growth was 91.3%.

With `Fc1ccc(-c2cc3nc(C(Cl)Cl)nc(-c4ccc(Cl)cc4)n3n2)cc1`, the growth was -76.3% (active).

On to `CCCCC[C@H]1C/C=C2/C(=O)C(Cl)=C[C@@H]2C/C=C\CCCC(=O)O[C@@H](CCCCC)C/C=C2/C(=O)C(Cl)=C[C@@H]2C/C=C\CCCC(=O)O1`, for which the growth was -46% (active).

As to `NC(=O)NCCO`, the growth was 102%.

Turning to `COc1cc(Cl)cc(-c2nn(-c3cccc(NC(=O)c4ccc(Cl)c(Cl)c4)c3)cc2-c2ccncc2)c1`, the growth is 54.6%.

Turning to `Cc1cc(O)cc(O)c1N=NC1=NCCS1`, the growth is 109%.

With `ClC1=C2NC=NC2n2c(nnc2-c2ccc(Cl)cc2)N1` (stereo not given), the growth was 91.6%.

For the compound `COc1cc(/C=N/NC(=O)Cn2c(-c3ccc(C)o3)nc3ccccc32)ccc1OCc1ccccc1`, the growth is 76.6%.

For the compound `C=C(C)[C@@H]1CC[C@]2(C(=O)OCCOCCOCC[P+](c3ccccc3)(c3ccccc3)c3ccccc3)CC[C@]3(C)[C@H](CC[C@@H]4[C@@]5(C)CC[C@H](OC(=O)C(Cl)Cl)C(C)(C)[C@@H]5CC[C@]43C)[C@@H]12`, the growth was -53.7% (active).

Regarding `c1ccc(-c2n(Cc3ccc4ccccc4n3)cc[n+]2Cc2ccc3ccccc3n2)cc1`, the growth was -12.3% (active).

Consider `CC(C)(C)c1ccc(OP(=S)(N/N=C/c2ccccc2O)Oc2ccc(C(C)(C)C)cc2)cc1`, for which the growth was 35.4%.

`O=C1c2cccc3c([N+](=O)[O-])ccc(c23)C(=O)N1CCCCl`: the growth was -62.2% [100 µM] (active).

As to `COc1cc(/C=C/C(=O)c2ccc(Nc3ncnc4ccccc34)cc2)cc(OC)c1`, the growth was 28.8%.

As for `C#Cc1cccc(NC(=O)C2CCCN(C(=O)CCl)C2)c1` (stereo not given), the growth is 66.3% [8.25 µM].

Regarding `c1ccc(-c2nn[nH]n2)c(-c2ccc(CN3CCN(c4nsc5ccccc45)CC3)cc2)c1`, the growth is 75.8%.

Consider `O=C(Cc1ccc(F)c(Cl)c1)Nc1cc(C2(C(F)(F)F)CC2)nn1Cc1ccccc1`, for which the growth is 23.9%.

Turning to `COC(=O)Nc1nc2ccc(C(=O)c3cccs3)cc2[nH]1`, the growth was 5.96% (active).

`Cc1nn(-c2ccc(Cl)cc2)c(C)c1N=Nc1ccc2oc(=O)ccc2c1`: the growth was 98.5%.

Turning to `O=C(N/N=C/[C@H](O)[C@H](O)[C@H](O)CO)c1ccc(NC(=O)c2cccnc2)cc1`, the growth is 113%.

For the compound `O=c1c2c(O)cccc2oc2c3c(cc(O)c12)O[C@H]1OC=C[C@@H]31`, the growth was 30.2%.

Turning to `O=C1CCC/C=C\C[C@H]2C=CC(=O)/C2=C/C[C@H](C/C=C\CC(F)(F)F)O1`, the growth is -46.5% (active).

With `CN(C)c1ccc2nc3ccc(=N)cc-3sc2c1`, the growth was 38.6%.

Turning to `O=C1Nc2ccc(F)cc2/C1=C\c1nc(-c2ccccc2F)n2ccccc12`, the growth was 69.2%.

Consider `O=[N+]([O-])/C(=C/c1ccccc1)c1ccccc1`, for which the growth is 99%.

As for `O=C1OCC2=C1C(c1cccc(Br)c1)c1cc3c(cc1N2CCO)CCC3` (stereo not given), the growth is -3.99% (active).

Consider `CC(C)=CCNc1ncnc2c1ncn2C1OC(CO)C(O)C1O` (stereo not given), for which the growth is -44.4% [1 mM] (active).

Turning to `CCOC(=O)c1c(C)n(-c2ccc(Cl)cc2)c2ccc(OC(=O)/C=C/c3ccccc3)cc12`, the growth is 22.9%.

With `N#Cc1ccc2nc[nH]c2c1`, the growth was 87.6%.

As to `CC1=CSC2=NCCN12`, the growth was 118%.

In the case of `OC1CCN(CCCOc2c3ccccc3nc3c2oc2ccccc23)CC1`, the growth is -16.4% (active).

For `COc1ccc(-c2cc(-c3cccs3)n(N=O)c(=O)c2C#N)cc1`, the growth is 99.5%.

`COc1cc(-c2csc(NC(=O)Nc3ccc(C(F)(F)F)cc3)n2)cc(OC)c1OC`: the growth is -8.63% (active).

With `CC1(C)c2[nH]c3ccccc3c2C[C@]2(C)[C@H]3CC=C4[C@@H]5C[C@@](C)(C(N)=O)CC[C@]5(C)CC[C@@]4(C)[C@]3(C)CC[C@@H]12`, the growth is 21.7%.

The record behind these values is PubChem BioAssay (NCI).
